Molecules are shown by their SMILES. Results filed as inconclusive are left out. The source made the active and inactive calls. Rule for the calls: active = hit-call score of the fitted dose curve at least 0.9, where 1 is the maximum; inconclusive = response in the unintended direction; inactive = score below 0.9.

The assay is described as follows: ACEA_ER_80hr: ACEA Biosciences xCELLigence Real-Time Cell Analysis on Estrogen Receptor Agonism for Proliferation (AID 2282667). Particulars: T47D proliferation, impedance (xCELLigence), 80 h. The gist of the method:
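Cell-growth kinetics were measured by impedance in T47D cells treated continuously with compound (top 100 uM final, 1:4 steps, 8 points). Activity at 80 h was scored as signal gain over the DMSO baseline.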
As to `OCCN1CCOCC1`, the result was inactive.

Take `Cc1cc(O)c(C)c(C)c1O`: the outcome was inactive.

As a reminder, the AC50 is the concentration at which the activity in the assay is half-maximal. Turning to `N#CCCNCCC#N`, the AC50 is 274 nM (active).

In the case of `CCNC(=S)NCC`, the outcome was inactive.

In the case of `CCOC(=O)CCCCCCCCC(=O)OCC`, the call was inactive.

As for `O=c1cc[nH]cc1`, the result was inactive.

Take `CCCCC(CC)COC(=O)COc1ccc(Cl)cc1C` (configuration not stated): the compound was classed as inactive.

Take `C=C1CC/C=C(\C)CC[C@@H]2[C@@H]1CC2(C)C`: the outcome was inactive.

With `CCCCC(CC)COCCO` (configuration not stated), the result was inactive.

As for `N[C@@H](CCC(=O)O)C(=O)O`, the compound was classed as inactive.

With `C=C(C)CCCC(C)CCO` (configuration not stated), the result was inactive.

Take `O=C(O)C(F)(F)OC(F)(F)C(F)(F)OC(F)(F)C(F)(F)C(F)(F)C(F)(F)F`: the compound was classed as inactive.

As for `c1ccc(-c2nn[nH]n2)cc1`, the AC50 was 26.1 nM (active).

Turning to `O=C(O)c1ccccc1O`, the outcome was inactive.

Take `CC1=CCC(=C(C)C)CC1`: the result was inactive.

As for `CC12CCC(C1)C(C)(C)C2O` (configuration not stated), the compound was called inactive.

For `CCCCCCCCOC(C)=O`, the result was inactive.

As for `CCCCCCCCCCCCCCCCCC(=O)OCCCCCCCCCCCCCC(C)C`, the result was inactive.

In the case of `CC/C=C\CCCCCCCCCCOC(C)=O`, the call was inactive.

In the case of `OCCCO`, the call was inactive.

As to `C=CC(O)CCCCC` (configuration not stated), the outcome was inactive.

For `Nc1ccc(O)c(N)c1`, the compound was called inactive.

Turning to `CC(C)C(=O)c1ccccc1`, the compound was called inactive.

Regarding `O=C(O)C(F)(F)C(F)(F)C(F)(F)C(F)(F)C(F)(F)C(F)(F)C(F)(F)C(F)F`, the half-maximal activity concentration (AC50) is 14600 nM (active).

As to `CC(C)COC(=O)c1ccccc1O`, the compound was classed as inactive.

Regarding `CCCCCCCCCCOC(=O)c1ccccc1C(=O)OCCCCCCCC`, the outcome was inactive.

As for `C=C(C)C(=O)OCCC[Si](OC)(OC)OC`, the outcome was inactive.

In the case of `O=S1(=O)CC(Cl)(Cl)C(Cl)(Cl)C1`, the outcome was inactive.

For `c1ccc2c(c1)-c1ccc3ccc4cccc5cc-2c1c3c45`, the compound was called inactive.

`CC(=O)CCC(=O)O`: the compound was classed as inactive.

As to `O=[N+]([O-])c1cc(N(CCO)CCO)ccc1NCCO`, the compound was called inactive.

As for `CCCCOCCOCCOCCO`, the call was inactive.

For `C=C(C)C(=O)OCCC(F)(F)C(F)(F)C(F)(F)C(F)(F)C(F)(F)C(F)(F)C(F)(F)C(F)(F)F`, the compound was called inactive.

For the compound `CC(C)(CO)CO`, the result was inactive.

On to `CCCCCCCCCO`, for which the compound was called inactive.

For the compound `CC(C)(O)CCc1ccccc1`, the outcome was inactive.

Regarding `CCn1cc(C(=O)O)c(=O)c2ccc(C)nc21`, the compound was classed as inactive.
